Data as given in PubChem BioAssay (Tox21).
Records with an inconclusive call do not appear. Active and inactive are the calls of the source. Unless noted, calls come from the whole dose curve; as a rule, active = well fitted curve in the direction sought with a large enough effect in the repeat runs; inconclusive = weak or mixed curves; inactive = no such curve, though single readings can be large; an effect the other way counts as inactive or inconclusive.

Tests used:
[1] = qHTS assay to identify small molecule that activate the aryl hydrocarbon receptor (AhR) signaling pathway - cell viability counter screen (AID 743086);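 note: HepG2 liver cells carrying the AhR DRE luciferase reporter; series mostly up to about 70 µM; nearly all actives have a fitted effect of over 45% in size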
Summary of the method: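 HepG2-AhR-luc (HG2L7.5c1) cells, 4000/well, were preincubated 5 h at 37C, exposed to compound in qHTS format for 24 hr at 37C, then given CellTiter-Fluor for 30 min; viability was read as fluorescence in the reporter wells.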

[2] = target: Peroxisome proliferator-activated receptor gamma (Homo sapiens) (UniProt P37231); test: qHTS assay to identify small molecule agonists of the peroxisome proliferator-activated receptor gamma (PPARg) signaling pathway (AID 743094; active = well fitted activation curve with a large enough effect in the signal ratio in the repeat runs, not every such curve was filed as active; the % refers to the signal ratio)
Summary of the method: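 Agonist activity was taken from a beta-lactamase reporter (FRET substrate, 1 h at room temperature) in HEK293H cells carrying a PPARg UAS-bla construct. Compounds in DMSO were incubated 17 h at 37C after a 5 h cell pre-incubation.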

[3] = target: Peroxisome proliferator-activated receptor gamma (Homo sapiens) (UniProt P37231); test: qHTS assay to identify small molecule antagonists of the peroxisome proliferator-activated receptor gamma (PPARg) signaling pathway (AID 743191; calls by dose curve; note: series mostly up to about 63 µM; nearly all actives have a fitted effect of over 30% in size)
Summary of the method: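 GeneBLAzer PPARg UAS-bla HEK293H cells carrying a UAS-driven beta-lactamase reporter were plated at 3000 cells/well, preincubated 5 h at 37C, then given compound for 17 h at 37C; LiveBLAzer B/G FRET substrate was read after 1 h at room temperature.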

[4] = qHTS assay to identify small molecule antagonists of the peroxisome proliferator-activated receptor gamma (PPARg) signaling pathway - cell viability counter screen (AID 743194); note: nearly all actives have a fitted effect of over 55% in size
Summary of the method: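 PPARg-UAS-bla HEK293H cells were plated, rested 5 h at 37 C, then treated with compounds plus rosiglitazone (50 nM final) for 17 h at 37 C; viability was then read by CellTiter-Glo luminescence after 30 min at room temperature.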

[5] = qHTS assay for small molecule agonists of the antioxidant response element (ARE) signaling pathway (AID 743202; active = well fitted activation curve with a large enough effect in the signal ratio in the repeat runs, not every such curve was filed as active; the % refers to the signal ratio; note: potency is the fitted concentration of half-maximal effect)
Summary of the method: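 Steps: seed ARE-bla HepG2 cells (2,000/well); incubate 5 h at 37 C; add compounds by pin tool; incubate 16 h at 37 C; add FRET substrate; read fluorescence after 2 h at RT.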

[6] = qHTS assay for small molecule agonists of the antioxidant response element (ARE) signaling pathway - cell viability counter screen (AID 743203; calls by dose curve; note: nearly all actives have a fitted effect of over 55% in size)
Summary of the method: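 Viability counter screen: CellTiter-Glo luminescence, read after 30 min at room temperature, in ARE-bla HepG2 wells. Compound exposure lasted 16 h at 37C/5% CO2, following a 5 h pre-incubation of the cells after plating.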

[7] = qHTS assay for small molecule activators of the heat shock response signaling pathway - cell viability counter screen (AID 743209); note: nearly all actives have a fitted effect of over 50% in size
Summary of the method: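 Cytotoxicity counter screen run in the same wells as the heat-shock bla reporter assay: HeLa HSE-bla cells, 5 h compound exposure at 37 C, viability read by CellTiter-Glo luminescence.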

[8] = qHTS assay to identify small molecule agonists of the peroxisome proliferator-activated receptor delta (PPARd) signaling pathway - cell viability counter screen (AID 743211); note: nearly all actives have a fitted effect of over 55% in size
Summary of the method: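 PPARd-bla HEK293H cells (UAS-beta-lactamase reporter) were treated with compounds for 17 h at 37 C. Viability was then read in the same wells by CellTiter-Glo luminescence after 30 min at room temperature.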

[9] = target: Peroxisome proliferator-activated receptor delta (Homo sapiens) (UniProt Q03181); test: qHTS assay to identify small molecule agonists of the peroxisome proliferator-activated receptor delta (PPARd) signaling pathway (AID 743212; calls by dose curve)
Summary of the method: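 Cells expressing a UAS-driven beta-lactamase reporter (PPARd-bla HEK293H) were given test compounds after a 5 h settle and kept at 37 C. Reporter activity was then measured as FRET fluorescence using LiveBLAzer B/G substrate.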

[10] = qHTS assay to identify small molecule antagonists of the peroxisome proliferator-activated receptor delta (PPARd) signaling pathway - cell viability counter screen (AID 743213); note: nearly all actives have a fitted effect of over 50% in size
Summary of the method: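 PPARd-bla HEK293H cells (3000/well) got compound plus 300 nM L165041 agonist for 17 h at 37 C. Viability in the same wells came from CellTiter-Glo luminescence after 30 min at room temperature.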

[11] = target: Peroxisome proliferator-activated receptor delta (Homo sapiens) (UniProt Q03181); test: qHTS assay to identify small molecule antagonists of the peroxisome proliferator-activated receptor delta (PPARd) signaling pathway (AID 743215; active = well fitted inhibition curve with a large enough effect in the signal ratio in the repeat runs, not every such curve was filed as active; the % refers to the signal ratio;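 note: cells stimulated with agonist L165041 at 300 nM final during compound exposure; series mostly up to about 62 µM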)
Summary of the method: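 Agonist L165041 (300 nM final) added with compound to PPARd-bla HEK293H UAS-bla reporter cells; 17 h incubation at 37 C. Read-out: LiveBLAzer FRET substrate, 2 h at room temperature, fluorescence intensity.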

[12] = qHTS assay to identify small molecule agonists of the farnesoid-X-receptor (FXR) signaling pathway - cell viability counter screen (AID 743218); note: nearly all actives have a fitted effect of over 45% in size
Summary of the method: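 Viability counter screen in the same wells: CellTiter-Glo luminescence, 30 min room-temperature incubation, measured after the beta-lactamase read. Cells were GeneBLAzer FXR-UAS-bla HEK 293T, compound-treated 16 h at 37C.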

[13] = qHTS assay to identify small molecule antagonists of the farnesoid-X-receptor (FXR) signaling pathway - cell viability counter screen (AID 743221; active = well fitted cell-killing curve with a large enough effect in the repeat runs, not every such curve was filed as active; note: nearly all actives have a fitted effect of over 50% in size)
Summary of the method: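 FXR-UAS-bla HEK 293T cells were treated with test compounds plus chenodeoxycholic acid (50 uM final) for 16 h at 37 C. Cell viability in the same wells was then read as CellTiter-Glo luminescence after 30 min at room temperature.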

[14] = target: Vitamin D3 receptor (Homo sapiens) (UniProt P11473); test: qHTS assay to identify small molecule agonists of the vitamin D receptor (VDR) signaling pathway (AID 743222; calls by dose curve)
Summary of the method: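 Agonist mode, beta-lactamase reporter: fluorescence from LiveBLAzer B/G FRET substrate (2 h, room temperature) read after 16 h compound treatment at 37 C of VDR-bla cells, which were pre-incubated 4 h after seeding.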

[15] = target: Vitamin D3 receptor (Homo sapiens) (UniProt P11473); test: qHTS assay to identify small molecule antagonists of the vitamin D receptor (VDR) signaling pathway (AID 743223; active = well fitted inhibition curve with a large enough effect in the signal ratio in the repeat runs, not every such curve was filed as active; the % refers to the signal ratio)
Summary of the method: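 VDR-bla cells were plated, incubated 4 h at 37C, then given compound and 1alpha,25-dihydroxyvitamin D3 (3 nM final). After 16 h at 37C, LiveBLAzer B/G FRET substrate was added for 2 h at room temperature and fluorescence read.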

[16] = qHTS assay to identify small molecule agonists of the vitamin D receptor (VDR) signaling pathway - cell viability counter screen (AID 743224); note: series mostly up to about 63 µM; nearly all actives have a fitted effect of over 50% in size
Summary of the method: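 Counter screen run in the same wells as the VDR-bla reporter assay: CellTiter-Glo luminescence, 30 min at room temperature, after 16 h compound treatment at 37C of cells pre-plated for 4 h.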

[17] = qHTS assay to identify small molecule antagonists of the vitamin D receptor (VDR) signaling pathway - cell viability counter screen (AID 743225); note: nearly all actives have a fitted effect of over 50% in size
Summary of the method: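 VDR-bla HEK 293T cells, 4 h pre-incubation at 37C, then compound plus 1-alpha,25-dihydroxyvitamin D3 (3 nM final) for 16 h. After the beta-lactamase FRET read, CellTiter-Glo was added to the same wells; luminescence after 30 min at room temperature.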

[18] = qHTS assay for small molecule activators of the heat shock response signaling pathway (AID 743210; active = well fitted activation curve with a large enough effect in the signal ratio in the repeat runs, with a control signal flat, not every such curve was filed as active; the % refers to the signal ratio;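 note: HeLa cells with beta-lactamase reporter driven by heat shock elements; series mostly up to about 63 µM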)
Summary of the method: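 Activation of heat shock element-controlled beta-lactamase expression is measured in HeLa cells by LiveBLAzer FRET fluorescence, with compound exposure lasting 5 h at 37 C and substrate loading 2.5 h at room temperature.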

[19] = target: Bile acid receptor (Homo sapiens) (UniProt Q96RI1); test: qHTS assay to identify small molecule antagonists of the farnesoid-X-receptor (FXR) signaling pathway (AID 743217; active = well fitted inhibition curve with a large enough effect in the signal ratio in the repeat runs, not every such curve was filed as active; the % refers to the signal ratio)
Summary of the method: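 Antagonist mode: chenodeoxycholic acid at 50 uM final stimulates a UAS-driven beta-lactamase reporter in HEK 293T FXR-bla cells during 16 h, 37C compound exposure. Read-out is FRET substrate fluorescence after 2 h at room temperature.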

[20] = target: Bile acid receptor (Homo sapiens) (UniProt Q96RI1); test: qHTS assay to identify small molecule agonists of the farnesoid-X-receptor (FXR) signaling pathway (AID 743220; active = well fitted activation curve with a large enough effect in the signal ratio in the repeat runs, not every such curve was filed as active; the % refers to the signal ratio)
Summary of the method: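 FXR-UAS-bla HEK 293T cells carrying a UAS-driven beta-lactamase reporter were plated for 5 h at 37C/5% CO2, then exposed to DMSO-dissolved Tox21 10K compounds for 16 h at 37C. A LiveBLAzer B/G FRET substrate was loaded for 2 h at room temperature before fluorescence reading.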

Measured: Potency

Peroxisome proliferator-activated receptor gamma (Homo sapiens), sequence (P37231 whole entry, looked up): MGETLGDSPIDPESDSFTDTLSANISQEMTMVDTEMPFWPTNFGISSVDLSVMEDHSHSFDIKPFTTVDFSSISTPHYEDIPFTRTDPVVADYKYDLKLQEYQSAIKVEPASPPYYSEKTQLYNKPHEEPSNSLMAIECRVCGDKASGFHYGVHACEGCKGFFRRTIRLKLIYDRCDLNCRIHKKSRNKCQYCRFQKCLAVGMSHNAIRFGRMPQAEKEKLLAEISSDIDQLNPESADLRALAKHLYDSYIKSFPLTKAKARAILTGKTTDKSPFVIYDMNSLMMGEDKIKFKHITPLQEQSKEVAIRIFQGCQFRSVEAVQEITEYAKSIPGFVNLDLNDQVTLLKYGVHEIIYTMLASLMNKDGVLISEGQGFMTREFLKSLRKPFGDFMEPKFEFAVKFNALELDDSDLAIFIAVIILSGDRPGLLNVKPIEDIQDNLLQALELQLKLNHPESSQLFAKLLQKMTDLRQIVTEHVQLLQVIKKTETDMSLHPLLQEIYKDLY
Vitamin D3 receptor (Homo sapiens), sequence (P11473 whole entry, looked up): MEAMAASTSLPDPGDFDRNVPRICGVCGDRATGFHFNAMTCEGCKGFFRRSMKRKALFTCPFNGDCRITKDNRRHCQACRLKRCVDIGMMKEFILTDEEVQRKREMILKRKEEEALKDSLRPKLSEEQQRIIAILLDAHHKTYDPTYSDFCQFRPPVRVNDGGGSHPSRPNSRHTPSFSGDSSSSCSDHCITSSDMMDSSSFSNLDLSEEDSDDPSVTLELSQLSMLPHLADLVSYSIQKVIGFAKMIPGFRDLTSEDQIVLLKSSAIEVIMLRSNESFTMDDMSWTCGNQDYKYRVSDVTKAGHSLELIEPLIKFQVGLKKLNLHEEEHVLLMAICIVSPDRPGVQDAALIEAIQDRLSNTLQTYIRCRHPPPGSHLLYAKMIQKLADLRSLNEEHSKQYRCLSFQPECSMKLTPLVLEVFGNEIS
Peroxisome proliferator-activated receptor delta (Homo sapiens), sequence (Q03181 whole entry, looked up): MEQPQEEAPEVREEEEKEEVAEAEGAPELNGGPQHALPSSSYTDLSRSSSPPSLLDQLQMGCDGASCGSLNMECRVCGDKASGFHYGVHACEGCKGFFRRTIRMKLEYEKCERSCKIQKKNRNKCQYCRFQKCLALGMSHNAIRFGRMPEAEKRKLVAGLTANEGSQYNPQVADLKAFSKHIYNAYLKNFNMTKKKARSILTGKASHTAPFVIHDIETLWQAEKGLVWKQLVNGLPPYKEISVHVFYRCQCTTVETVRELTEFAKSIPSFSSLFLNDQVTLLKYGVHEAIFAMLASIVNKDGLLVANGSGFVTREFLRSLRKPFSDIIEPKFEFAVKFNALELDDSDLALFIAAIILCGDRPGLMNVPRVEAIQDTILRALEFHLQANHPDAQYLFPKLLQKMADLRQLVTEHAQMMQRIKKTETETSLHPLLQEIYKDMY
Bile acid receptor (Homo sapiens), sequence (Q96RI1 whole entry, looked up): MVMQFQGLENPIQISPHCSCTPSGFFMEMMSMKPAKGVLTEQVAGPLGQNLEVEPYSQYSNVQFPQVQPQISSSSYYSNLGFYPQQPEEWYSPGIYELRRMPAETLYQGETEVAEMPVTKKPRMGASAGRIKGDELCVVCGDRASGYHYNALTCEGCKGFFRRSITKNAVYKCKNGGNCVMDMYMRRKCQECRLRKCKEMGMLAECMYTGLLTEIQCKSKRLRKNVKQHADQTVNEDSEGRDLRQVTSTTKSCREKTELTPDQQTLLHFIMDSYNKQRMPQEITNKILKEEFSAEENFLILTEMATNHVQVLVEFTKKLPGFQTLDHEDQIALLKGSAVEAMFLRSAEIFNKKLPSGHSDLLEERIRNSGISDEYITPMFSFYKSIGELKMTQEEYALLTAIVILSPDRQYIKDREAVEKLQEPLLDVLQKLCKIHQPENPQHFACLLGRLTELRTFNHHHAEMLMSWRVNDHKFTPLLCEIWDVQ

O=[N+]([O-])c1ccc([As](=O)(O)O)cc1
active: [5] 54.5 µM
inactive: [1] | [2] | [3] | [4] | [6] | [7] | [8] | [9] | [10] | [11] | [12] | [13] | [14] | [15] | [16] | [17]

c1ccc(-c2ccccc2)cc1
inactive: [1] | [2] | [3] | [4] | [5] | [6] | [18] | [8] | [9] | [10] | [11] | [19] | [12] | [20] | [13] | [16]

Cc1ccccc1O
inactive: [1] | [2] | [3] | [4] | [5] | [6] | [7] | [18] | [8] | [9] | [10] | [11] | [12] | [13] | [14] | [15] | [16] | [17]

O=[N+]([O-])c1ccc(Oc2ccc(Cl)cc2Cl)cc1
inactive: [1] | [2] | [3] | [4] | [5] | [6] | [7] | [18] | [8] | [9] | [10] | [11] | [13] | [14] | [15] | [16]

CC1C=[C-]C=C1.[C-]#[O+].[C-]#[O+].[C-]#[O+].[Mn]
inactive: [1] | [2] | [3] | [4] | [5] | [6] | [7] | [18] | [8] | [9] | [10] | [11] | [19] | [20] | [13] | [14] | [15] | [16] | [17]

Nc1c(Cl)c(Cl)nc(C(=O)O)c1Cl
inactive: [1] | [2] | [3] | [4] | [5] | [6] | [7] | [18] | [8] | [9] | [10] | [11] | [12] | [13] | [16] | [17]

CCOP(=S)(OCC)SCCSCC
inactive: [1] | [2] | [3] | [4] | [5] | [6] | [7] | [18] | [8] | [9] | [10] | [11] | [12] | [13] | [16] | [17]

Cn1cc(-c2ccccc2)c(=O)c(-c2cccc(C(F)(F)F)c2)c1
inactive: [1] | [2] | [3] | [4] | [5] | [6] | [7] | [18] | [8] | [9] | [10] | [11] | [12] | [13] | [16]

CCCN(CCC)c1c([N+](=O)[O-])cc(C(F)(F)F)cc1[N+](=O)[O-]
inactive: [1] | [2] | [3] | [4] | [5] | [6] | [7] | [8] | [9] | [10] | [11] | [19] | [20] | [13] | [14] | [15] | [16] | [17]

O=c1[nH]c(=O)[nH]c(=O)[nH]1
inactive: [1] | [2] | [3] | [4] | [5] | [6] | [7] | [8] | [9] | [10] | [11] | [12] | [13] | [14] | [15] | [16] | [17]

CC(C)=C[C@@H]1[C@@H](C(=O)OCc2coc(Cc3ccccc3)c2)C1(C)C
inactive: [1] | [2] | [3] | [4] | [5] | [6] | [18] | [8] | [9] | [10] | [11] | [12] | [20] | [13] | [14] | [15] | [16]

Cc1cccc([N+](=O)[O-])c1
inactive: [1] | [2] | [3] | [4] | [5] | [6] | [7] | [8] | [9] | [10] | [19] | [12] | [20] | [13] | [14] | [15] | [16] | [17]

O=c1ccc(=O)[nH][nH]1
inactive: [1] | [2] | [3] | [4] | [5] | [6] | [7] | [8] | [10] | [19] | [12] | [20] | [13] | [14] | [15] | [16] | [17]

COC(=O)c1ccccc1N
inactive: [1] | [2] | [3] | [4] | [5] | [6] | [7] | [8] | [9] | [10] | [11] | [13] | [14] | [15] | [16]

CN(C)CCO
inactive: [1] | [2] | [3] | [4] | [5] | [6] | [18] | [8] | [9] | [10] | [11] | [12] | [13] | [14] | [15] | [16] | [17]

CCOP(=S)(OCC)Oc1cnc2ccccc2n1
inactive: [1] | [2] | [3] | [4] | [5] | [6] | [7] | [18] | [8] | [9] | [11] | [19] | [12] | [20] | [13] | [16]

CC(Oc1ccc(Cl)cc1Cl)C(=O)O (stereo not given)
inactive: [1] | [2] | [3] | [4] | [5] | [6] | [7] | [18] | [8] | [10] | [19] | [12] | [20] | [13] | [14] | [15] | [16]
